FBW7 act = activators of human E3 ligase FBW7 | actives 0.13% (n = 650,000) | normalized activity (activation), % at 26.1 µM | AlphaScreen FBW7–phospho-cyclin E peptide binding, activator screen | Q969H0; in the data active means normalized activity above about 1.9%;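 further: purified mutant Fbw7 with reduced substrate affinity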
MITF inh = inhibitors of human MITF | O75030 | AlphaScreen MITF homodimerization, bead proximity signal | inhibition, % at 2.6 µM | actives 0.91% (n = 650,000) | AID 1259374; in the data active means inhibition above about 50%;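 further: 0% = vehicle wells with protein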
Target sequence (O75030 whole entry, looked up): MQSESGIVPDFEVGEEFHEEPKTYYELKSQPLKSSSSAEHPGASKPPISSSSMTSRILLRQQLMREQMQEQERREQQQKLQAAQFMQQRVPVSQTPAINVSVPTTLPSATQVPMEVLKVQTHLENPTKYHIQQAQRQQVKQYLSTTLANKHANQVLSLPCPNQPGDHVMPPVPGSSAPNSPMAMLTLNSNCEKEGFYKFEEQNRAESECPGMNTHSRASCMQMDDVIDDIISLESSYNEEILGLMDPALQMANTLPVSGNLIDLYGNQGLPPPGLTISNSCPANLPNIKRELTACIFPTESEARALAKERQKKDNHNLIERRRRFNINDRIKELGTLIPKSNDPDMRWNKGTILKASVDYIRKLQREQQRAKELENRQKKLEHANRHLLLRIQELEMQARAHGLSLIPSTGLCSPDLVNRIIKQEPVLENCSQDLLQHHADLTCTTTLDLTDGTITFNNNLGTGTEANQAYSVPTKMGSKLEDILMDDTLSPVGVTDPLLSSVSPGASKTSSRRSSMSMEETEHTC
GPR151 ag = activators of human GPR151; Q8TDV0; PathHunter beta-arrestin GPR151 cells, luminescence; activation, % at 11.2 µM; actives 1% (n = 650,000); AID 1508602; in the data active means activation above about 4.9%;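 further: 0% = median of compound wells and 100% = cells with positive control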
TEAD-YAP inh = TEAD-YAP interaction inhibition; HEK-TIYL cells, TEAD-Gal4/YAP UAS-luciferase luminescence; inhibition, % at 9.12 µM; actives 1.4% (n = 640,000); in the data active means inhibition above about 32%;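 further: 0% = median of test compound wells and 100% = reference inhibitor wells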
MITF confirm = confirmation of human MITF inhibitors | inhibition, % at 2.6 µM | AlphaScreen MITF homodimerization, biotin/His-MITF beads | shares compounds with MITF inh | AID 1259372 | actives 16% (n = 4,700);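 active means inhibition above a cutoff derived from the DMSO control wells, cut at about 28% in these data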;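 further: 0% = MITF dimer wells with DMSO only; inhibitors lower the bead chemiluminescence by keeping MITF from dimerizing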
AS interf DR = optically interferes with AlphaScreen signal in dose response. AlphaScreen optical interference counterscreen, cell-free. actives 6% (n = 480). IC50, µM. shares compounds with MITF inh; call rule not given here
AlphaScreen intf2 = optically interferes with AlphaScreen signal; LysRS AlphaScreen counterscreen, signal interference, triplicate; actives 7.6% (n = 4,700); inhibition, % at 2.6 µM; shares compounds with MITF inh;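 active means inhibition above a cutoff derived from the DMSO control wells, cut at about 30% in these data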
An asterisk follows results filed as active; . = not tested or not shown. Only some compounds are listed: those with a hit (about 3.5% of all), similar ones and a draw of the others.

SMILES	FBW7 act	MITF inh	GPR151 ag	TEAD-YAP inh	MITF confirm	AlphaScreen intf2	others
COc1cccc2sc(=NC(=O)c3ccc([N+](=O)[O-])o3)n(C)c12	0.0	-0.2	4.8	-1.9	.	.
N#C/C(=C\c1cccc(Cl)c1)c1nn(-c2ccccc2)c(N)c1C#N	-0.1	-9.7	-1.7	-3.9	.	.
COc1cc(Nc2cccc(C(N)=O)c2)cc(OC)c1OC	0.0	72.8*	-1.2	-0.1	3.5	4.5
CC(=O)CCc1ccc(OCCCN2CCN(Cc3ccccc3)CC2)cc1	-0.1	59.3*	0.2	1.0	9.4	5.6
O=C(Nc1c2c(nn1-c1cccc(Cl)c1)CSC2)c1ccc(Br)o1	-0.1	52.8*	1.2	8.2	2.5	-2.4
Nc1ccc(N=Cc2ccc([N+](=O)[O-])cc2)cc1Br	-0.3	-2.4	0.8	-5.0	.	.
CC1(C)Cc2cccc(OCc3ccc(C(=O)NCc4ccncc4)cc3)c2O1	-0.2	58.6*	1.8	14.5	-11.0	1.6
COc1cc(C(=O)N2CCN(Cc3ccncc3)CC2)cc(OC)c1OC	0.1	76.4*	-0.8	0.5	-9.4	-2.2
CC1CCCC(N2CCN(Cc3ccco3)CC2)C1 (centres undefined)	-0.3	73.7*	-0.5	-5.6	-1.2	0.5
CC(C(=O)N1CCCCC1)N(C)CC(=O)Nc1ccc(F)c(F)c1F (centres undefined)	-0.1	68.7*	0.0	5.7	9.1	14.3
O=C(Nc1ccc2nn(-c3ccccc3)nc2c1)C(Cl)(Cl)Cl	0.1	-0.6	-2.1	-11.2	.	.
O=C(CN1C(=O)c2ccccc2C1=O)Oc1ccc2nc(N3CCCCC3)sc2c1	0.0	-6.2	-0.1	-44.3	.	.
CN(CCc1ccccn1)Cc1ccc(F)c(Br)c1	0.3	67.7*	-0.8	7.7	-9.3	-5.6
COC(CNS(=O)(=O)c1ccc(S(=O)(=O)N2CCC(C)CC2)cc1)OC	0.0	-17.0	-0.3	2.0	.	.
COc1ccc(CN2CCN(Cc3ccccc3F)CC2)cc1OCc1ccccc1	-0.1	79.8*	-0.7	-6.8	2.1	1.8
CCOC(=O)c1c(NC(=O)c2ccc(S(=O)(=O)N3CC(C)CC(C)C3)cc2)sc2c1CCCC2 (centres undefined)	0.1	-4.5	-0.6	-6.6	.	.
CNC(=O)c1ccccc1Nc1cc(Nc2ccc(N3CCOCC3)cc2)ncc1C(N)=O	0.0	8.5	0.0	22.2	.	.
Cc1nc2ccccn2c1-c1nnco1	0.1	-13.8	1.2	-1.6	.	.
CCOC(=O)c1cnc(-n2[nH]c3c(c2=O)CCCC3)[nH]c1=O	0.0	88.2*	-2.3	8.2	47.1*	63.9*
O=C(CSc1nnc(-c2cccc(Cl)c2)o1)Nc1ccccc1	0.2	81.6*	-2.0	-39.8	3.6	14.6
O=C(CNCCN1CCCCC1)Nc1ccc(N2CCCC2)cc1	-0.2	82.7*	-0.4	-6.0	14.8	61.0*
CC(C)C[C@H]1NC(=O)[C@H]2CN(C(=O)NC3CCCCC3)CCN2C1=O	0.5	73.9*	-0.8	11.8	40.9*	-6.8	AS interf DR=>6.48
CCOc1cc(C=O)ccc1OCC(=O)Nc1ccc(Br)c(C)c1	-0.1	1.0	1.2	13.9	.	.
COC(=O)c1ccc(CSc2nc3sc4c(c3c(=O)n2C)CCC4)cc1	0.1	3.9	-0.7	-0.1	.	.
NN1C(=O)/C(=C\c2ccc(Cl)cc2)NC1=S	0.1	52.6*	0.4	11.6	1.0	7.8
SMILES	FBW7 act	MITF inh	GPR151 ag	TEAD-YAP inh	MITF confirm	AlphaScreen intf2	others
COc1cc(OC)c(OC)cc1CN1CCN(CC2CC=CCC2)CC1 (centres undefined)	0.0	50.6*	0.5	2.1	-1.7	-0.3
CCOc1ccc(CN2CCN(Cc3ccc(OC)c(OCc4ccccc4)c3)CC2)cc1	-0.1	69.3*	1.0	16.4	-10.4	4.9
CC(=O)Nc1cccc(-c2cnc3c(NC(CO)C(C)C)nccn23)c1 (centres undefined)	0.3	12.0	-1.0	0.7	.	.
COc1ccc(OC)c(NC2CCCCC2OC)c1 (centres undefined)	0.5	82.1*	0.1	21.3	16.0	24.1
CCOC(=O)CSc1nnnn1-c1cc(OC)c(Cl)cc1Cl	0.1	-5.4	-1.3	0.5	.	.
CC(C)Cc1nnc(NC(=O)c2ccc(Cl)c([N+](=O)[O-])c2)s1	0.0	-2.4	2.1	2.9	.	.
CN1CCC(N(C)CC(=O)Nc2ccc3c(c2)OC(F)(F)O3)CC1	-0.3	57.5*	1.3	9.1	-6.9	0.3
Cc1ccccc1N1C(=O)c2ccc(Oc3ccc([N+](=O)[O-])cc3)cc2C1=O	-0.1	10.3	-0.3	4.1	.	.
CC(O)CNCC(O)COc1cc(Cl)ccc1Cl (centres undefined)	-0.1	-8.3	0.1	-3.4	.	.
Cc1ccc(C(C)C)cc1OCCCCN1CCOCC1	-0.3	78.9*	1.4	10.2	-7.2	-5.7
Cc1ccc(S(=O)(=O)N2CCCC2CNC(=O)C(=O)NCCO)cc1 (centres undefined)	0.0	4.0	1.7	5.4	.	.
Cc1ncc(CO)c(/C=N/Nc2nc3ccccc3o2)c1O	-1.4	65.2*	-0.5	11.4	19.0	46.8*
COc1cccc(C(c2sc3nc(-c4ccco4)nn3c2O)N2CC(C)OC(C)C2)c1 (centres undefined)	0.1	10.0	-0.1	-6.6	.	.
O=C(COc1cccc(C(F)(F)F)c1)NNC(=O)c1ccc([N+](=O)[O-])o1	-0.2	-5.3	0.6	10.6	.	.
Cc1nn(-c2ccccc2)c2sc(C(N)=O)cc12	0.1	18.5	-1.0	-12.1	.	.
O=C(c1ccc(F)cc1)N1CCN(Cc2ccc(Br)cc2)CC1	0.0	61.6*	1.4	11.7	6.7	15.0
Cn1c(=O)c2c(SCC(=O)O)nc(-c3cccc(Cl)c3)nc2n(C)c1=O	-0.1	14.1	0.8	-3.3	.	.
COc1ccc(CNC(=O)N2CCN(CC(=O)c3ccco3)CC2)cc1OC	0.4	53.8*	-0.4	-10.0	13.1	19.8
Fc1ccccc1CN1CCN(Cc2ccccc2C(F)(F)F)CC1	-0.1	64.9*	0.2	8.7	-13.8	-1.8
CN(C)C(CNCC(=O)N1CCc2ccccc21)c1ccco1 (centres undefined)	-0.4	62.2*	-1.2	-9.7	1.8	9.5
CCCC(=O)C1=C(c2ccc([N+](=O)[O-])cc2)N(C(=O)CCC)n2c(C)nnc2S1	-0.4	11.0	2.8	8.0	.	.
Cc1cc(C)nc(NC(N)=NCc2ccccc2)n1	-0.2	6.7	-0.3	5.0	.	.
CCCCn1c(=O)[nH]c(=O)c2c1nc(-c1ccc([N+](=O)[O-])o1)n2C	-0.2	79.0*	0.0	15.1	66.5*	5.2	AS interf DR=>7
CCOC(=O)C1CCCN(C(=O)c2ccc([N+](=O)[O-])cc2Cl)C1 (centres undefined)	-0.1	-0.7	-0.3	7.1	.	.
Cc1ccc(-c2csc(NC(=O)COc3ccccc3C(C)(C)C)n2)cc1	0.8	55.6*	-0.7	-2.9	-5.2	-4.2
O=C(/C(Br)=C/NCCCn1ccnc1)C(F)(F)F	-0.2	64.8*	-0.4	5.8	39.9*	99.1*

Compound activity (PubChem)
